Measurements published in the supplement of paper PMC10849652.
Targets with a hit are over-represented here; the source holds about 7,900 in all. About 0.6% of all pairs of compound and target were hits. Values without a mark were called inactive.

Key:
Assay in all cases: log2 fold change, soluble protein after heating vs DMSO (PISA); higher = thermal stabilisation; K562 cells, 10 uM, 30 min; active = over 0.2 and 3.5 SD of the protein, either way, in both replicates (recomputed)
[1] = compound: C1COCCN1CCN2C3=CC=CC=C3N=C2NC(=O)C4=CC(=CC=C4)[N+](=O)[O-] [IRAK-1-4 Inhibitor I]
In short: (§1)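 Thermal stability values are relative to control samples and come from duplicates. They are expressed as log2 fold changes. For measurement, K562 cells (2×10^6 cells/mL) received 10 μM compound for 30 min, and aliquots were heated for 3 min over 48°C-58°C, pooled, and extracted at 4°C in PBS with 0.5% NP-40. Soluble protein, the supernatant after 21,000xg for 90 min, was quantified by TMTpro 16plex LC-MS/MS with equalised channel sums.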

[2] = compound: C=CC(=O)N1CCC[C@@H](n2nc(-c3ccc(Oc4ccccc4)cc3)c3c(N)ncnc32)C1 [ibrutinib]
In short: as §1

[3] = compound: CC(=O)c1cnc2ccc(-c3cc(Cl)c(O)c(Cl)c3)nc2c1N[C@H]1CC[C@H](CN(C)C)CC1
In short: as §1

[4] = compound: CC(C)(C)Cn1c(N)nc2ccc(-c3[nH]c(C(C)(C)C)nc3-c3ccc(F)cc3)nc21 [ralimetinib]
In short: as §1

[5] = compound: CC(C)(O)CC(=O)NCCn1ccc2ncnc(Nc3ccc(Oc4cccc(C(F)(F)F)c4)c(Cl)c3)c21
In short: as §1

[6] = compound: CC(C)C1=C2N=C(C=C(N2N=C1)NCC3=CC=CC=C3)NCCCCCCN
In short: as §1

[7] = compound: CC(C)C[C@@H](C=O)NC(=O)[C@H](CC(C)C)NC(=O)[C@H](CC(C)C)NC(=O)OCc1ccccc1
In short: as §1

[8] = compound: CC(C)N(C[C@H]1O[C@@H](n2cnc3c(N)ncnc32)[C@H](O)[C@@H]1O)[C@H]1C[C@@H](CCc2nc3cc(C(C)(C)C)ccc3[nH]2)C1 [pinometostat]
In short: as §1

[9] = compound: CC1=C(C(CC(=O)N1)C2=CC=C(C=C2)C(F)(F)F)C(=O)NC3=C(C=C4C(=C3)C=NN4)F
In short: as §1

[10] = compound: CC1=C(C2=C(C=C1)C(=O)C3=CC=CC=C3N2CCCN)C
In short: as §1

[11] = compound: CC1=C(C=C(C=C1)NC(=O)C2=CC(=CC=C2)C(C)(C)C#N)NC3=CC4=C(C=C3)N=CN(C4=O)C
In short: as §1

[12] = compound: CC1=C(C=C(C=C1)NC(=O)C2=CC(=CC=C2)N(C)C)NC(=O)C3=CC=C(C=C3)O
In short: as §1

[13] = compound: CC1=CC=C(C=C1)SC2=C3C=C(SC3=CN=C2)C(=O)N
In short: as §1

[14] = compound: CC1=NC(=CC=C1)C2=C(N=C(N2)C(C)(C)C)C3=CC4=NC=CN=C4C=C3
In short: as §1

[15] = compound: CCCCN(Cc1ccc(C(=O)NO)cc1)C(=O)Nc1ccccc1 [Nexturastat A]
In short: as §1

[16] = compound: CCCS(=O)(=O)Nc1ccc(F)c(C(=O)c2c[nH]c3ncc(-c4ccc(Cl)cc4)cc23)c1F [vemurafenib]
In short: as §1

[17] = compound: CCCS(=O)(=O)Nc1ccc(F)c(C(=O)c2c[nH]c3ncc(Cl)cc23)c1F
In short: as §1

[18] = compound: CCCc1cc(C)[nH]c(=O)c1CNC(=O)c1cc(-c2ccnc(N3CCN(C)CC3)c2)cc2c1cnn2C(C)C
In short: as §1

[19] = compound: CCN(CC)Cc1ccc2cc(COC(=O)Nc3ccc(C(=O)NO)cc3)ccc2c1 [givinostat]
In short: as §1

[20] = compound: CCN(CCCOc1ccc2c(Nc3cc(CC(=O)Nc4cccc(F)c4)[nH]n3)ncnc2c1)CCOP(=O)(O)O [barasertib]
In short: as §1

UniProt Q99439, sequence (Q99439 whole entry, looked up): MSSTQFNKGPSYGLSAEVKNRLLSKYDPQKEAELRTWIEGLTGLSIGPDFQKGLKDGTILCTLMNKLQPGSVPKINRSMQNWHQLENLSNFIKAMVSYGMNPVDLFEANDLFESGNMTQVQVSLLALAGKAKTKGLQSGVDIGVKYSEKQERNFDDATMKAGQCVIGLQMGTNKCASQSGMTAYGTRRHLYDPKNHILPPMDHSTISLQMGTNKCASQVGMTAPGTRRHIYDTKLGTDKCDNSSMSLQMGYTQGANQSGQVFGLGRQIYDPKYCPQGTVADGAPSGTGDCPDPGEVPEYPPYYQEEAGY
UniProt Q10570, sequence (Q10570 whole entry, looked up): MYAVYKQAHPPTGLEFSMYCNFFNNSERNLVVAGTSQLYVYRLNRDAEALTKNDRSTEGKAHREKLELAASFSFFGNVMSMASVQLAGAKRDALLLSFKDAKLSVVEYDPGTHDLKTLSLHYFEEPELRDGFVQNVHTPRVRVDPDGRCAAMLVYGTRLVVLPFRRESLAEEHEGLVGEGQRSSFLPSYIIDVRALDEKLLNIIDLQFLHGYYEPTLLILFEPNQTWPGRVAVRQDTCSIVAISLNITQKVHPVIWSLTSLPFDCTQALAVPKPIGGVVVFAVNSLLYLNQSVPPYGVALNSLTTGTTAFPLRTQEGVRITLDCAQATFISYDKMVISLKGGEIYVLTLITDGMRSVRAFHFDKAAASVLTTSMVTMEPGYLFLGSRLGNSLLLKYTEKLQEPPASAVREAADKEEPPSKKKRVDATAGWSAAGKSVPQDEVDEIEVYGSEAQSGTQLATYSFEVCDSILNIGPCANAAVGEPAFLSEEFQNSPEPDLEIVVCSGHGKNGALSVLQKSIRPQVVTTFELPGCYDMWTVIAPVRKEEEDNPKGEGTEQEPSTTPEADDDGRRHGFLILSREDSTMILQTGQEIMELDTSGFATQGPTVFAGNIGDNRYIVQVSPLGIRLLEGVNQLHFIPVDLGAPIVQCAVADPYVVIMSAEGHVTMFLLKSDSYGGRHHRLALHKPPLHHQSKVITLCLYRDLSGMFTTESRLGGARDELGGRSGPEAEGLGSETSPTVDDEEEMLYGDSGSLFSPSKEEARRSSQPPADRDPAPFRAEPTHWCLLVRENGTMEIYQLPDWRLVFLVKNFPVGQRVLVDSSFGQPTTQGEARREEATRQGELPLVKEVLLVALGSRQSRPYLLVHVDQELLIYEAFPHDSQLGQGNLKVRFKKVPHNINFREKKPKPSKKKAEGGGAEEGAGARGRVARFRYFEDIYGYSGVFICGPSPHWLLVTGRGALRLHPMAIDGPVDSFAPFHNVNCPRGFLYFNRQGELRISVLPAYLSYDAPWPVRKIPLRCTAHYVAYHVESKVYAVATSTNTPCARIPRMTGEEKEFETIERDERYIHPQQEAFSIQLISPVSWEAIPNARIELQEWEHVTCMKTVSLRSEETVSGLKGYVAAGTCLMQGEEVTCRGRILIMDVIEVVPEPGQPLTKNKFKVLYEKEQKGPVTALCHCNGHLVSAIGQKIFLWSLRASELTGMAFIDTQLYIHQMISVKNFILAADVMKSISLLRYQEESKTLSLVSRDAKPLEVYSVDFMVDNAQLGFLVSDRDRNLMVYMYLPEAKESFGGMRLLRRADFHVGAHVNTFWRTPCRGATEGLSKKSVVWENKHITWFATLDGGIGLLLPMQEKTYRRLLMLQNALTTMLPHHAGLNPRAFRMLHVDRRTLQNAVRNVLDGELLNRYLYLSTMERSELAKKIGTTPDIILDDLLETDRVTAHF
UniProt Q96JM3, sequence (Q96JM3 whole entry, looked up): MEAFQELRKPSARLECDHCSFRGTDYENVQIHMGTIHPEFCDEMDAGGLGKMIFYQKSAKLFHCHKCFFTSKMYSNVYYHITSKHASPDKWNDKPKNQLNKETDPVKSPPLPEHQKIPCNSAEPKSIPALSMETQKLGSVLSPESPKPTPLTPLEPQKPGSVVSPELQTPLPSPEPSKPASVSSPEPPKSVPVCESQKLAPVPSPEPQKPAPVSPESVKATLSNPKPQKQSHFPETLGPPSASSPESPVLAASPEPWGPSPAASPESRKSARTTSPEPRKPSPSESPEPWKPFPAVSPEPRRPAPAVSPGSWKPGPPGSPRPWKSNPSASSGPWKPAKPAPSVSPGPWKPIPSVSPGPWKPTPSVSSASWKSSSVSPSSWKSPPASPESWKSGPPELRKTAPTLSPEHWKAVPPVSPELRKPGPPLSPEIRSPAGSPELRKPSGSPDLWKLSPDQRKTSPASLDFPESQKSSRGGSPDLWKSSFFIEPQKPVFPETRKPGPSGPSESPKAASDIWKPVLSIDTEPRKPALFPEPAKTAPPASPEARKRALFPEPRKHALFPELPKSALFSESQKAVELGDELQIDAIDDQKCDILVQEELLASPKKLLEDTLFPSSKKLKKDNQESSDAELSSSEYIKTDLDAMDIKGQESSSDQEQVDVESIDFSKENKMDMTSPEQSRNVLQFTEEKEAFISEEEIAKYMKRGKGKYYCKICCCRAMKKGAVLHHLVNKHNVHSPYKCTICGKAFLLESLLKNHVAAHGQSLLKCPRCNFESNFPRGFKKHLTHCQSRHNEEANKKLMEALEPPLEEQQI
UniProt P33240, sequence (P33240 whole entry, looked up): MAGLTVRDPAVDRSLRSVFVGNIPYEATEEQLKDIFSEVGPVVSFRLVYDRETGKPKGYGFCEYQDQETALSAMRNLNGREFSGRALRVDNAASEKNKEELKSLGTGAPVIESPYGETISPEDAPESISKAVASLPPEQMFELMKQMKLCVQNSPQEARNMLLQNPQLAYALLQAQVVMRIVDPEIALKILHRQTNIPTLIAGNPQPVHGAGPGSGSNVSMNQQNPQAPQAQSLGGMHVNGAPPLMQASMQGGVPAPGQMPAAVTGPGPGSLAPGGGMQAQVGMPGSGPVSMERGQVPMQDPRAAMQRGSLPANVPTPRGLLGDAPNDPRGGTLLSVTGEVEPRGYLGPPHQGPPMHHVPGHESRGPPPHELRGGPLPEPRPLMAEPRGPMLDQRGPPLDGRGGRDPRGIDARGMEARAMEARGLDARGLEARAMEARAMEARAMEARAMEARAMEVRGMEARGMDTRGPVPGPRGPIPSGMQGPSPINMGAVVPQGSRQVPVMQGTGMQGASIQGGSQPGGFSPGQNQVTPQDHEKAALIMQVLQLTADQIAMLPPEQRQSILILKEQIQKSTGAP
UniProt Q96KP4, sequence (Q96KP4 whole entry, looked up): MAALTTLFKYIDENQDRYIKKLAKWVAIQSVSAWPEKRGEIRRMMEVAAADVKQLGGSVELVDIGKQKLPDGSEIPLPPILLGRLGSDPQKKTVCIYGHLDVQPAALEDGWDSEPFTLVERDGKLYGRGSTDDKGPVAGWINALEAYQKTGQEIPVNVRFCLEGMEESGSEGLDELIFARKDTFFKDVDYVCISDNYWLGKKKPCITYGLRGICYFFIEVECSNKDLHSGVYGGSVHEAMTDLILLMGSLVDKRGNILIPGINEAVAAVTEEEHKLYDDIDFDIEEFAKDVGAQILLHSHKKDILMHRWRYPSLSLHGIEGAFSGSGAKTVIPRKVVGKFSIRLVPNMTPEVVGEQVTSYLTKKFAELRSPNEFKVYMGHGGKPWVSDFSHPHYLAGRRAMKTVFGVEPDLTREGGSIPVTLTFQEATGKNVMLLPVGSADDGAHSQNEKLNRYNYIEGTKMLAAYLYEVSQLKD
UniProt A6NHX0, sequence (A6NHX0 whole entry, looked up): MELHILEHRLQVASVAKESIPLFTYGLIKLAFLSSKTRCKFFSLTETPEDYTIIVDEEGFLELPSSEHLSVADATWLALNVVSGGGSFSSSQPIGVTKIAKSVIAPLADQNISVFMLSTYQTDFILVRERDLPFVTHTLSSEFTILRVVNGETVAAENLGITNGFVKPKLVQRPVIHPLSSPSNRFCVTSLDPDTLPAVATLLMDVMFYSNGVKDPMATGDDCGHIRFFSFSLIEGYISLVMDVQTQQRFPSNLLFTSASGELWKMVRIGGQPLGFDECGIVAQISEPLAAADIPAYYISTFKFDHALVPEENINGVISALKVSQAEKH
UniProt O95319, sequence (O95319 whole entry, looked up): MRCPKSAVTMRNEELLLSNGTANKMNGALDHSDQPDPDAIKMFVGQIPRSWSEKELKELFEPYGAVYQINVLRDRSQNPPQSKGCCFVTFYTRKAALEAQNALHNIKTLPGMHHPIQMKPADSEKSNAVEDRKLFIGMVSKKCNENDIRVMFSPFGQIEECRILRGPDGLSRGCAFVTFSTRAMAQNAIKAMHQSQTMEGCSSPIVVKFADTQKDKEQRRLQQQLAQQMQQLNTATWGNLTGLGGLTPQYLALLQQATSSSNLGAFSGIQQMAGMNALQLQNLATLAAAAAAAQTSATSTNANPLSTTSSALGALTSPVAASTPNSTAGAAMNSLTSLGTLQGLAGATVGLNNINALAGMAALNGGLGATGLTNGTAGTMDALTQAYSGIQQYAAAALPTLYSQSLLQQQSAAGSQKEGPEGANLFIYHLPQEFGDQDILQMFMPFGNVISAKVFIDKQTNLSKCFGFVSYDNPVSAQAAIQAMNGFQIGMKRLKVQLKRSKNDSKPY
UniProt P14854, sequence (P14854 whole entry, looked up): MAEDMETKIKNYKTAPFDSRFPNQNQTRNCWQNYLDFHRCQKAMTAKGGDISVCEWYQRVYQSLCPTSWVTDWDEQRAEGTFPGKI
UniProt O14757, sequence (O14757 whole entry, looked up): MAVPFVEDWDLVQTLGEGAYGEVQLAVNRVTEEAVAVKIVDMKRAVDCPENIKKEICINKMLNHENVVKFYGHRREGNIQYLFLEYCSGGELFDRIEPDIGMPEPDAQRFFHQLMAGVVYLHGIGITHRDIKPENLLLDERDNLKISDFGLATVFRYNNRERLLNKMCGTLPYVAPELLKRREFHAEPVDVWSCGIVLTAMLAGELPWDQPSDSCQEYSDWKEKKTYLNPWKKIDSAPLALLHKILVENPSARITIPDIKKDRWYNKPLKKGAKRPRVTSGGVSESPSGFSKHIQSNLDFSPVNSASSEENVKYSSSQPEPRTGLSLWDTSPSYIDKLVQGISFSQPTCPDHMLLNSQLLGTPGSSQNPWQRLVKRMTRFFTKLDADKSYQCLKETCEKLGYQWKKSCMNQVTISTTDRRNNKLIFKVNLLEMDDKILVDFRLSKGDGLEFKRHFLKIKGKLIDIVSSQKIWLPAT

Target	log2 fold change [1]	log2 fold change [2]	log2 fold change [3]	log2 fold change [4]	log2 fold change [5]	log2 fold change [6]	log2 fold change [7]	log2 fold change [8]	log2 fold change [9]	log2 fold change [10]	log2 fold change [11]	log2 fold change [12]	log2 fold change [13]	log2 fold change [14]	log2 fold change [15]	log2 fold change [16]	log2 fold change [17]	log2 fold change [18]	log2 fold change [19]	log2 fold change [20]
CD81 (UniProt P60033)	0.027	0.007	-0.026	-0.045	-0.018	0.33	-0.122	-0.05	0.004	-0.01	0.039	0.112	0.069	0.054	-0.027	0.156	-0.08	-0.06	0.016	-0.008
CCAR1 (UniProt Q8IX12)	0.002	0.003	-0.039	-0.012	-0.103	-0.168	0.006	-0.009	-0.03	0.209	0.03	-0.046	-0.001	-0.017	0.071	0.007	0.006	-0.045	0.027	-0.04
CSTF2 (UniProt P33240)	0.011	0.008	0.057	-0.006	0.025	0.093	-0.006	-0.008	0	0.169	-0.081	0	0.002	-0.05	0.026	0.016	-0.053	0.004	-0.014	-0.042
COX6B1 (UniProt P14854)	-0.046	-0.038	-0.013	-0.144	-0.103	0.038	-0.01	0.017	0.045	0.103	-0.006	-0.144	0.136	0.016	-0.001	0.015	-0.005	-0.069	-0.025	0.085
CRLF3 (UniProt Q8IUI8)	0	-0.047	-0.079	0.008	-0.122	-0.166	0.013	-0.001	0.015	-0.035	0.05	-0.015	0.03	-0.071	0.005	0.057	0.044	0.025	0.065	0.073
CNN2 (UniProt Q99439)	-0.037	-0.07	0.011	0.007	-0.091	-0.052	0.038	0.018	0.05	0.007	0.034	-0.037	0.035	0.023	-0.042	0.085	0.073	0.003	0.063	0.077
CHAMP1 (UniProt Q96JM3)	0.047	0.066	-0.207	0.033	-0.036	-0.047	-0.015	0.034	0.004	-0.23 (active)	-0.003	-0.018	0.005	-0.012	0.011	-0.01	-0.011	-0.003	0.032	0.027
CNDP2 (UniProt Q96KP4)	0.098	0.002	-0.01	0.07	-0.005	-0.011	-0.029	-0.035	-0.011	0.042	0.021	-0.013	0.04	0.043	-0.131	0.016	0.003	-0.052	-0.087	-0.004
CKB (UniProt P12277)	0.014	-0.024	-0.009	-0.01	-0.077	-0.045	0.021	-0.02	-0.014	0.059	0.016	-0.006	-0.008	0.016	-0.032	0	0.015	-0.016	-0.013	-0.002
CSNK2B (UniProt P67870)	-0.003	-0.014	0.266 (active)	-0.006	-0.021	-0.087	-0.003	0.044	0.022	0.096	-0.019	0.021	-0.032	0.066	-0.021	0.026	0.016	-0.034	-0.03	-0.008
CAD (UniProt P27708)	-0.064	0.008	-0.402 (active)	-0.06	-0.168	0.029	0.021	0.028	0.03	0.272 (active)	-0.047	-0.009	0.027	0.012	0	-0.041	-0.018	-0.078	0.008	0.002
CPSF1 (UniProt Q10570)	-0.006	-0.007	0.064	0	0.036	-0.009	0.075	0.142	0	-0.093	-0.017	0	-0.123	-0.083	0.453 (active)	-0.115	0.014	-0.005	0.058	-0.024
CPSF7 isoform 3 (UniProt Q8N684)	-0.037	0	-0.242 (active)	0.003	-0.002	0.02	-0.045	-0.028	-0.016	0.236 (active)	0.015	0.001	0.014	0.012	-0.003	0.018	0.007	-0.016	0.01	-0.044
CASTOR2 (UniProt A6NHX0)	0.078	0.046	0.008	-0.006	0.016	0.031	0.046	-0.013	-0.004	0.019	-0.015	-0.01	0.037	0.033	-0.085	0.046	-0.465 (active)	-0.021	0.041	0.01
CHEK1 (UniProt O14757)	-0.018	-0.014	0	-0.076	-0.055	0.003	0.056	0.018	0.017	-0.029	-0.023	-0.013	0.05	0.037	-0.048	0.017	0	-0.022	0.029	0.033
CELF2 isoform 3 (UniProt O95319)	0.009	-0.022	0.009	0.055	-0.003	-0.015	0.249	-0.047	-0.027	0.418 (active)	0.075	0.01	0.112	-0.006	-0.025	0.065	0.005	-0.02	-0.008	0.001
